# Test results: publication PMC7862700, “An all-to-all approach to the identification of sequence-specific readers for epigenetic DNA modifications on cytosine”
# How the values were obtained:
# Test in all cases: DAPPL (digital affinity profiling via proximity ligation, sequencing); 10 mM Tris-HCl pH 7.5, 50 mM NaCl, 1 mM DTT, 4% glycerol, room temperature, 30 min; GST-TFs on glutathione beads, 16-mer random dsDNA library, 0.1% formaldehyde crosslink after washing; high values mean tight binding
# FLI1 = biological target: T1, FLI1 (Homo sapiens, UniProt Q01543 1-452); settings: protein: recombinant; tags: N-terminal GST; dsDNA, one strand shown
# T1 sequence: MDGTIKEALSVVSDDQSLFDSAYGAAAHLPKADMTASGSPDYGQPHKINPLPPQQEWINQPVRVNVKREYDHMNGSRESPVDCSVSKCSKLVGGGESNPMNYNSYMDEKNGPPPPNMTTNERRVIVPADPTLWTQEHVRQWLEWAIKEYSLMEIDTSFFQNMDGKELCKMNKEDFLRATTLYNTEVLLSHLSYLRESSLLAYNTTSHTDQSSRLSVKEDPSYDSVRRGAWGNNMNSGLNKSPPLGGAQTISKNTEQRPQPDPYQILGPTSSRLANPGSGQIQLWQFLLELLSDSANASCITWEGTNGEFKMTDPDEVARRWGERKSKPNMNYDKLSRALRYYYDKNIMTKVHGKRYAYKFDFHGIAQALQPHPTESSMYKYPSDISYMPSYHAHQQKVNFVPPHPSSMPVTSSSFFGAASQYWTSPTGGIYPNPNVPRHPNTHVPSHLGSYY
# Procedure, shortened: (§1)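 Human transcription factors carrying a GST fusion were produced in yeast, bound to glutathione beads, tagged with DNA barcodes and pooled together with a tag-only sample. Each pool was held with 200 nmole of a random double-stranded 16-mer DNA library in Tris/NaCl/DTT/glycerol buffer for 30 min at room temperature, then washed, crosslinked in 0.1% formaldehyde, proximity-ligated with BsaI/T4 ligase (1 h, 37 °C), PCR-amplified and sequenced on an Illumina NextSeq500. Binding signal is the read frequency of each hexamer for a given factor divided by its frequency in the tag-only sample.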
# ERG = biological target: T2, ERG (Homo sapiens, UniProt P11308 1-479); settings: protein: recombinant; tags: N-terminal GST; dsDNA, one strand shown
# T2 sequence: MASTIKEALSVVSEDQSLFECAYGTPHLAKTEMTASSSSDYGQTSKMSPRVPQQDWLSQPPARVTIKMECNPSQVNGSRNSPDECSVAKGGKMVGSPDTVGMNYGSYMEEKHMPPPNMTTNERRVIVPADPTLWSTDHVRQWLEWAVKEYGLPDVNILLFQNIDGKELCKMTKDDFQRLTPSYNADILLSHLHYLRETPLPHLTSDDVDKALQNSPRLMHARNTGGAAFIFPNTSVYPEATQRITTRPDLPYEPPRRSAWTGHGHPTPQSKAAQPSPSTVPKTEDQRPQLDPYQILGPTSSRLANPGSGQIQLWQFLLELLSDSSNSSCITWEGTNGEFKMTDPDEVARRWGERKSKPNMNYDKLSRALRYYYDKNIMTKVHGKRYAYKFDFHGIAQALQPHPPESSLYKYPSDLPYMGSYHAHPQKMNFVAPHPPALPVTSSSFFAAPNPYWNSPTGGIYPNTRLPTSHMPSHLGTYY
# Procedure, shortened: as §1
# EHF = biological target: T3, EHF (Homo sapiens, UniProt Q9NZC4 1-300); settings: protein: recombinant; tags: N-terminal GST; dsDNA, one strand shown
# T3 sequence: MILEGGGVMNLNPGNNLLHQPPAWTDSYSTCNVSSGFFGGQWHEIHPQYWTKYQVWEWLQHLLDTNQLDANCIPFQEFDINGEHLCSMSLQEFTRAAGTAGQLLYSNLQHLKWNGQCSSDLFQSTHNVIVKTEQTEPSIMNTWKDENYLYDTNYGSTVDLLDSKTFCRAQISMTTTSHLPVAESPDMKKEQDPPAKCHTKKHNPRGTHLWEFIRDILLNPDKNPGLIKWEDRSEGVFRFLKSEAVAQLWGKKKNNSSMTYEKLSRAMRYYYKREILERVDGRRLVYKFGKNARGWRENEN
# Procedure, shortened: as §1
# SPIB = SPIB (Homo sapiens, UniProt Q01892 1-262); settings: protein: recombinant; tags: N-terminal GST; dsDNA, one strand shown
# Procedure, shortened: as §1
# ELF3 = biological target: T4, ELF3 (Homo sapiens, UniProt P78545 1-371); settings: protein: recombinant; tags: N-terminal GST; dsDNA, one strand shown
# T4 sequence: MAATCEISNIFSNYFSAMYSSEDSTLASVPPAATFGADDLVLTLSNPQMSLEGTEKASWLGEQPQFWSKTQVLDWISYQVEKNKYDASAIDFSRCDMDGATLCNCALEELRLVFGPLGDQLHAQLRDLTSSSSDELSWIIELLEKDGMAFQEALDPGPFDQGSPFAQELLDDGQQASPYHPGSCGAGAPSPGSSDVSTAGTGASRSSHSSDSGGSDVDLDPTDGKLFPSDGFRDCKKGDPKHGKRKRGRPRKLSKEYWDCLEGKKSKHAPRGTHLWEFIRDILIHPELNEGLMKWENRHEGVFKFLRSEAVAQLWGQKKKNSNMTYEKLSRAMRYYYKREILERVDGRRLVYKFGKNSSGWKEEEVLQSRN
# Procedure, shortened: as §1
# ETV1 = ETV1 (Homo sapiens, UniProt P50549 1-477); settings: protein: recombinant; tags: N-terminal GST; dsDNA, one strand shown
# Procedure, shortened: as §1
# HSF1 = HSF1 (Homo sapiens, UniProt Q00613 1-529); settings: protein: recombinant; tags: N-terminal GST; chain copies: 3; dsDNA, one strand shown
# Procedure, shortened: as §1
# GABPA = biological target: T5, GABPA (Homo sapiens, UniProt Q06546 1-454); settings: protein: recombinant; tags: N-terminal GST; dsDNA, one strand shown
# T5 sequence: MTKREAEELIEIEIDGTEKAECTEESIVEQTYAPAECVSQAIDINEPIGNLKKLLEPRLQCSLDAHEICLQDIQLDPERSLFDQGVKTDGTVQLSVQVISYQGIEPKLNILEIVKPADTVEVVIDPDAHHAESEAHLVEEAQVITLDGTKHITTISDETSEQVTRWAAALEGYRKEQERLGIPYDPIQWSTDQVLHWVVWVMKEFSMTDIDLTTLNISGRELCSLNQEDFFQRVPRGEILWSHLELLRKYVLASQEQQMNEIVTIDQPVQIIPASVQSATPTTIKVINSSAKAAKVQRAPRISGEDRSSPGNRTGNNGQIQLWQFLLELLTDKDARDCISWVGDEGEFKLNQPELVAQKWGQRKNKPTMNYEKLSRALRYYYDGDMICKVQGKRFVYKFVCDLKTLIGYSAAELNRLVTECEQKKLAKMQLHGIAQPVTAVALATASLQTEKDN
# Procedure, shortened: as §1
# ELK3 = biological target: T6, ELK3 (Homo sapiens, UniProt P41970 1-407); settings: protein: recombinant; tags: N-terminal GST; dsDNA, one strand shown
# T6 sequence: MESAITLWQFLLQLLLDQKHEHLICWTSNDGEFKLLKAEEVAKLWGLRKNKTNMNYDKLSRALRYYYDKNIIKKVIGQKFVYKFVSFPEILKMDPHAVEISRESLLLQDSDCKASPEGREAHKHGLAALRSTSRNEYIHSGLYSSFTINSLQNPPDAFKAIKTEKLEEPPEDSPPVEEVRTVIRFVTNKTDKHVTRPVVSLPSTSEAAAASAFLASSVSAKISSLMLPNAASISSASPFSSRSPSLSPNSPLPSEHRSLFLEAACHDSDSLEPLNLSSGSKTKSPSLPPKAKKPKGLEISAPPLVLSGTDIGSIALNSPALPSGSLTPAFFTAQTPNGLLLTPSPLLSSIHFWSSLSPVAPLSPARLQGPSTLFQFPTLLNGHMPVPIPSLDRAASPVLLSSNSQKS
# Procedure, shortened: as §1
# FEV = biological target: T7, FEV (Homo sapiens, UniProt Q99581 1-238); settings: protein: recombinant; tags: N-terminal GST; dsDNA, one strand shown
# T7 sequence: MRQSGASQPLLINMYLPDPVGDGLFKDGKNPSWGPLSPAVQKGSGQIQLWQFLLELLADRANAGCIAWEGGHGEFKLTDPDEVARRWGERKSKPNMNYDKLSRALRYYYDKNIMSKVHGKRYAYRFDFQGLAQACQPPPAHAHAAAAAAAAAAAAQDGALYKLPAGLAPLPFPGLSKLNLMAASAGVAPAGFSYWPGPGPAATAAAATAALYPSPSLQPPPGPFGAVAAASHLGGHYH
# Procedure, shortened: as §1
# Chain of HSF1 (Q00613 whole entry): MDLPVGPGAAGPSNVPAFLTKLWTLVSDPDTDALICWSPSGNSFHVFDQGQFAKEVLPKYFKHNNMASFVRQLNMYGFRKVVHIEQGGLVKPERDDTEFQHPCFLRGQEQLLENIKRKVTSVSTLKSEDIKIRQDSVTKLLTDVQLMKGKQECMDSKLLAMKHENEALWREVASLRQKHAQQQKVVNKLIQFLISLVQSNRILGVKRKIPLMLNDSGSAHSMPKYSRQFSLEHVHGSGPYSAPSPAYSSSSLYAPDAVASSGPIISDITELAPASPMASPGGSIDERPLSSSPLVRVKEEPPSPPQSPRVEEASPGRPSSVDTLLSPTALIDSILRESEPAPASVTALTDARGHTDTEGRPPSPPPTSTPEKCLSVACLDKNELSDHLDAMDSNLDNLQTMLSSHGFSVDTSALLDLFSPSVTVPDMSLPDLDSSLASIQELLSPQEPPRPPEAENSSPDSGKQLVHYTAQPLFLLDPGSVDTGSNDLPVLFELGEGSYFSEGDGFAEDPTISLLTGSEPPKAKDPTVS
# Chain of SPIB (Q01892 whole entry): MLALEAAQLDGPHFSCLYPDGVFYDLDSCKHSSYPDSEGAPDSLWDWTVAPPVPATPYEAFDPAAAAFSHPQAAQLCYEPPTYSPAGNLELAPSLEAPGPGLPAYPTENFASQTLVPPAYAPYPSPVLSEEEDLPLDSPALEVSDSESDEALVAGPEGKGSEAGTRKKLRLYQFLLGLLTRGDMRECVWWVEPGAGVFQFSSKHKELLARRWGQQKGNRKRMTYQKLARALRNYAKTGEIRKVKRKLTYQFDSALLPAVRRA
# Chain of ETV1 (P50549 whole entry): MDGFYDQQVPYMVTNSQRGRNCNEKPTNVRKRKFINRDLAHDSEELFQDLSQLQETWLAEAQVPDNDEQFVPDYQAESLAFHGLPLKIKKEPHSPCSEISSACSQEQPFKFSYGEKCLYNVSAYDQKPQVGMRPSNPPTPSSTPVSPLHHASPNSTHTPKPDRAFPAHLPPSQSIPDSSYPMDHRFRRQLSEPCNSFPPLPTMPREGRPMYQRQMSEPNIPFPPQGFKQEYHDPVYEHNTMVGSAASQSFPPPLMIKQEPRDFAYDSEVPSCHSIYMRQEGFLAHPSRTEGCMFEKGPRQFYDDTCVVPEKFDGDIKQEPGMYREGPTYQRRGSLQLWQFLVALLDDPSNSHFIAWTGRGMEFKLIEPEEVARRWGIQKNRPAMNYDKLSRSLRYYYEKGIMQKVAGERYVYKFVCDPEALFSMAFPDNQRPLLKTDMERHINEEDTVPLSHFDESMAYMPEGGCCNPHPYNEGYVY
sequence,measurement,setting,value
ACGTCA,binding signal,FLI1,"1.01 fold enrichment (6-mer frequency, TF over GST control)"
same,binding signal,ERG,"1.01 fold enrichment (6-mer frequency, TF over GST control)"
same,binding signal,EHF,"1.01 fold enrichment (6-mer frequency, TF over GST control)"
same,binding signal,SPIB,"1.09 fold enrichment (6-mer frequency, TF over GST control)"
same,binding signal,ELF3,"1.03 fold enrichment (6-mer frequency, TF over GST control)"
same,binding signal,ETV1,"1.05 fold enrichment (6-mer frequency, TF over GST control)"
GCTGGA,binding signal,HSF1,"1.19 fold enrichment (6-mer frequency, TF over GST control)"
GACTCA,binding signal,FLI1,"1.06 fold enrichment (6-mer frequency, TF over GST control)"
same,binding signal,GABPA,"1.02 fold enrichment (6-mer frequency, TF over GST control)"
same,binding signal,SPIB,"1.09 fold enrichment (6-mer frequency, TF over GST control)"
same,binding signal,ELK3,"1.04 fold enrichment (6-mer frequency, TF over GST control)"
same,binding signal,FEV,"1 fold enrichment (6-mer frequency, TF over GST control)"
CTAGAG,binding signal,HSF1,"1.58 fold enrichment (6-mer frequency, TF over GST control)"
